Compounds with a hit are over-represented: about 2.4% of the library has one in this group of screens.
D2 ag-1 – activates the human D2 dopamine receptor; P14416; DiscoveRx PathHunter D2 beta-arrestin, luminescence, 90 min; 100% = 57 uM dopamine signal; activation, % (test concentration not listed); 360,000 compounds, 0.084% hits; AID 624465; in the data active = activation above about 40%; inconclusive = between about 15% and that limit
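Agonist mode: compounds alone added to overnight-plated D2 PathHunter cells for 90 min at 37 C, with 57 uM final dopamine (EC100) defining full response. Beta-arrestin recruitment detected by chemiluminescent reagent, read after 1 h at ambient temperature.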
D2 PAM-1 – D2 dopamine receptor (human) potentiation; P14416; HEK293 T-REx D2, calcium flux, EC20 dopamine potentiation; potentiation, % at 10 µM; 340,000 compounds, 0.34% hits; AID 485347;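 active = potentiation over 3 SD above the plate norm, cut at about 30% in these data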
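Using a no-wash calcium dye in inducible, force-coupled HEK293 Trex cells expressing D2, we tracked fluorescence each second for 180 s after compound, then for 180 s after EC20 dopamine to detect augmented signalling.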
D2 PAM-2 – human D2 receptor positive allosteric modulation. 360,000 compounds, 0.23% hits. P14416. potentiation, % (no concentration beside the values). DiscoveRx D2 beta-arrestin cells, luminescence, 90 min; 100% = 57 uM dopamine signal; in the data active = potentiation above about 50%; inconclusive = mostly about 30% to 49%
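PathHunter D2 cells, attached overnight at 37 deg C, received compound in DMSO plus dopamine at EC20 (50 nM final) for 90 min at 37 deg C. Beta-arrestin recruitment was read as luminescence after 1 h with detection reagent at ambient temperature.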
D2 ag-2 – agonists of human D2 dopamine receptor; P14416; HEK293 T-REx D2 cells, calcium flux agonist mode; activation, % at 2 µM; 340,000 compounds, 0.53% hits;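 active = activation over 3 SD above normal in the single-dose calcium agonist read, cut at about 30% in these data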
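Tetracycline-induced HEK293 Trex cells with D2 receptor force-coupled to calcium signaling, plated overnight at 30 C and loaded with no-wash calcium dye. Calcium flux read kinetically for 180 s after compound addition; responses flag agonists.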
D2 antag – antagonists of human D2 dopamine receptor; 340,000 compounds, 2% hits; inhibition, % at 10 µM; HEK293 TREx D2 cells, calcium flux, dopamine EC80; P14416; in the data active = inhibition above about 30%; inactive = below that, where a call was filed
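HEK293 T-REx D2 cells, tet-induced, calcium dye no-wash. Cpd pintool add, 180 s kinetic, then EC80 DA, 180 s kinetic. Ca flux read.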
D3 arrestin ag – D3 receptor agonism confirmed, beta-arrestin readout. 2,300 compounds, 4% hits. Potency, µM (doses to about 76.9 µM), actives largely listed as activators. shares compounds with D2 ag-2. DiscoveRx D3 beta-arrestin cells, luminescence, 90 min; also: nearly all actives have a fitted effect of over 70% in size
Target sequence (P35462 whole entry, looked up): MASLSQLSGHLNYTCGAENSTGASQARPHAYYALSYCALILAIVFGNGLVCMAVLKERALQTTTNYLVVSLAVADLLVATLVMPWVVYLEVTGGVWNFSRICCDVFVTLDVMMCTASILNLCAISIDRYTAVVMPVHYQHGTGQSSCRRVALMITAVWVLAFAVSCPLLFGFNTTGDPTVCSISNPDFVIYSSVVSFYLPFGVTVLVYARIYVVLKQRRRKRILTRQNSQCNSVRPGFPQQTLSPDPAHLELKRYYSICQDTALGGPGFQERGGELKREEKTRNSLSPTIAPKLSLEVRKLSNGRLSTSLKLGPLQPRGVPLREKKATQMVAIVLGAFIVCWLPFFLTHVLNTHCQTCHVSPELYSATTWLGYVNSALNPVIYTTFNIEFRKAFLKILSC
D2 ag-3 – activates human D2 dopamine receptor in D3 counterscreen. shares compounds with D2 ag-2. DiscoveRx PathHunter D2 beta-arrestin, luminescence, 90 min; response scale: percent relative to full dopamine signal. Potency, µM (doses to about 76.9 µM), most hits filed as activators. 2,300 compounds, 5.9% hits; also: nearly all actives have a fitted effect of over 70% in size
Each line names hits and unclear results; the compound was inactive in the other large screens (follow-up assays come after a bar, where shown). Unless noted, calls follow the shape of the dose curve; as a rule, active = well fitted activation curve with a large enough effect; inconclusive = small, poorly fitted or top-dose-only effect; inactive = flat fitted curve, though single readings scatter.

CCCN(CCC)CCCNC(=S)Nc1ccc2nc(N3CCN(CC)CC3)cc(C)c2c1	none | D3 arrestin ag inactive | D2 ag-3 inactive
CCCC(=O)Oc1ccc2c(C)cc(=O)oc2c1	none
CCOc1ccc(N2C(=O)CC(NC3CCN(C(=O)c4ccc(F)cc4)CC3)C2=O)cc1 (stereo unspecified)	D2 antag 37.9 | D3 arrestin ag inactive | D2 ag-3 inactive
Cc1cc(Br)ccc1NC(=O)CN(C)C(=O)c1ccc(-n2cncn2)c([N+](=O)[O-])c1	none | D3 arrestin ag inactive | D2 ag-3 inactive
CCCN(CCC)CCCNC(=S)Nc1ccc2nc(N3CCCC3)cc(C)c2c1	none
COc1ccc(Cl)cc1NC(=O)CSC1=NN2CCCC(=O)N=C2S1	none
C[C@@H](CN1CCC(Cc2ccccc2)CC1)[C@@H](O)c1ccc(O)cc1	none (no result: D2 PAM-1, D2 ag-2, D2 antag) | D3 arrestin ag inactive | D2 ag-3 inactive
O=C(Nc1ccc2nc(SCC(=O)N3CCOCC3)sc2c1)c1cccc(Cl)c1	none (no result: D2 ag-1, D2 PAM-2, D2 antag)
COc1ccc(NC(=O)Cn2ccn(-c3ccccc3)c(=O)c2=O)cc1	none (no result: D2 ag-1, D2 PAM-2, D2 antag)
Cc1ccccc1-c1cccc([C@@H]2C[C@H]3[C@H](CON3C)CN2C(=O)CCc2ccccc2)c1	none (no result: D2 PAM-1, D2 PAM-2, D2 ag-2, D2 antag)
Cc1oc(-c2ccccc2Cl)nc1CS(=O)(=O)CC(=O)NCc1ccc(F)cc1	none (no result: D2 ag-1, D2 PAM-2, D2 antag)
CC(=O)c1ccccc1OCC(O)CN1CCN(c2ccccn2)CC1 (stereo unspecified)	none
Cc1nc2nc(SCc3c(F)cccc3Cl)nn2c(C)c1Cc1ccccc1	none (no result: D2 ag-1, D2 PAM-2, D2 antag)
CCOC(=O)C1CCN(Cc2cccc(Oc3ccc(Cl)cc3)c2)CC1	D2 ag-1 inconclusive, D2 ag-2 62, D2 antag 72 | D3 arrestin ag inconclusive | D2 ag-3 40µM
OC1CCCCC1Sc1nc2ccccc2s1 (stereo unspecified)	D2 antag 40
O=C(Nc1ccnn1C1CCN(CCCc2ccccc2)CC1)c1ccccc1	D2 antag 43.6 | D3 arrestin ag inactive | D2 ag-3 inactive
Fc1ccccc1N1CCN(Cc2cnc(Cl)s2)CC1	D2 ag-1 52, D2 PAM-2 inconclusive (no result: D2 PAM-1, D2 ag-2, D2 antag) | D3 arrestin ag inconclusive | D2 ag-3 3.2µM
COc1cccc(OCC(O)CN2CCN(c3ccccc3)CC2)c1 (stereo unspecified)	D2 ag-1 inconclusive, D2 ag-2 79, D2 antag 83 | D3 arrestin ag inconclusive | D2 ag-3 inconclusive
COCc1ccc(-c2ccc3c(c2)c(C#Cc2ccsc2)c(-c2cc(OC)cc(OC)c2)n3C)cc1	none | D3 arrestin ag inactive | D2 ag-3 inactive
CC1CCN(c2ccc(C(=O)NCc3ccco3)cc2[N+](=O)[O-])CC1	none | D3 arrestin ag inactive | D2 ag-3 inactive
Cc1ccc(-n2cnnn2)c2cccnc12	none
COc1ccc(N=Cc2c(O)ccc3ccccc23)cc1	none
CCOC(=O)c1c(S(=O)(=O)N2CCC(C)CC2)c(C)n(C)c1C	none
COc1cc(NC(=O)Nc2nnc(N3CCCCCC3)s2)cc(OC)c1	none (no result: D2 ag-1, D2 PAM-2, D2 antag)
CCN1CCN(c2ccc(S(=O)(=O)N3CCOCC3)cc2NC(=O)c2ccc(C)cc2C)CC1	none | D3 arrestin ag inactive | D2 ag-3 inactive
Cc1cccc2cc(CNCC3CCCO3)c(Cl)nc12 (stereo unspecified)	D2 ag-2 45 | D3 arrestin ag inactive | D2 ag-3 inactive
CC(C)OCCCNC(=O)CCCN1C(=O)CCn2nc(-c3cccn3C)cc21	none (no result: D2 ag-1, D2 PAM-1, D2 PAM-2, D2 antag)
Cc1cccc(CCNC(=O)C2CCC(CNS(=O)(=O)c3c(C)cc(C)cc3C)CC2)c1 (stereo unspecified)	none (no result: D2 ag-1, D2 PAM-2, D2 antag)
c1ccc(N2CCN(Cc3cnc(N4CCOCC4)s3)CC2)cc1	D2 ag-2 63, D2 antag 38 | D3 arrestin ag inactive | D2 ag-3 inconclusive
Cc1ccccc1-c1cc(C(=O)NCC2CC2)nn1CC1CC(c2cccc([N+](=O)[O-])c2)=NO1 (stereo unspecified)	none | D3 arrestin ag inactive | D2 ag-3 inactive
O=C(COc1ccc(S(=O)(=O)NC2CCCCC2)cc1Cl)NCC1CCCO1 (stereo unspecified)	none
CCCN1CCc2c(sc(NC(=O)c3ccc(S(=O)(=O)N4CCN(C(=O)OCC)CC4)cc3)c2C(N)=O)C1	D2 ag-2 46.9 | D3 arrestin ag inactive | D2 ag-3 inactive
Cc1cc(=O)oc(C)c1C(=O)NCCCN1CCN(c2ccccc2F)CC1	D2 ag-2 58, D2 antag 47 | D3 arrestin ag inconclusive | D2 ag-3 inactive
COc1ccc(CN2CCN(Cc3cc4ccccc4o3)CC2CCO)c(F)c1 (stereo unspecified)	none
COC(=O)c1ccc(NC(=O)CCN2CCN(c3ccccc3)CC2)cc1	D2 ag-1 inconclusive, D2 ag-2 54, D2 antag 50 | D3 arrestin ag inconclusive | D2 ag-3 inconclusive
COc1cccc(OCC(O)CN2CCN(c3ncccn3)CC2)c1 (stereo unspecified)	D2 ag-1 inconclusive, D2 ag-2 78, D2 antag 69 | D3 arrestin ag inactive | D2 ag-3 inconclusive
Cc1cc(C)nc(-n2ncc3c2CC(c2ccccc2)CC3=O)n1 (stereo unspecified)	D2 ag-2 48.4 | D3 arrestin ag inactive | D2 ag-3 inactive
Cc1ccc(C(C)C)cc1S(=O)(=O)NCc1ccccn1	none (no result: D2 ag-2, D2 antag) | D3 arrestin ag inactive | D2 ag-3 inactive
CCCCN1CC(=O)N2[C@H]3c4ccc(OC)cc4OC[C@@H]3[C@H](C(=O)OCC)[C@]2(C)C1=O	none | D3 arrestin ag inactive | D2 ag-3 inactive
OC(CNCCc1ccc(C(F)(F)F)cc1)COc1cccc2ccccc12 (stereo unspecified)	none | D3 arrestin ag inactive | D2 ag-3 inactive
NS(=O)(=O)c1ccc(CCNc2nc3c(-c4cccc(F)c4)nnn3c3ccc(Cl)cc23)cc1	none (no result: D2 ag-1, D2 PAM-2, D2 antag)
O=C(Nc1ccccc1C(=O)NC1CCCCC1)c1ccccc1	none
CC(Oc1ccc(Br)cc1)C(=O)Nc1ccc(S(=O)(=O)Nc2nccs2)cc1 (stereo unspecified)	none
COc1cc(Br)cc(CN2CCN(c3ncccn3)CC2)c1O	D2 ag-1 52, D2 PAM-2 81, D2 ag-2 76, D2 antag 74 | D3 arrestin ag inconclusive | D2 ag-3 7.9µM
Cn1c2c(c(=O)n(C)c1=O)C(C(F)(F)F)(C(F)(F)F)N=C(c1ccc(Cl)cc1)N2	D2 PAM-2 inconclusive | D3 arrestin ag inconclusive | D2 ag-3 inactive
O=C(CCSc1nc(-c2ccco2)cc(C(F)(F)F)n1)N1CCN(c2ccccn2)CC1	D2 ag-2 52.0 | D3 arrestin ag inactive | D2 ag-3 inactive

Source: PubChem BioAssay (National Center for Advancing Translational Sciences (NCATS))
